Compounds with a hit are over-represented: about 3.3% of the library has one in this group of screens.
BRCT PPI green – inhibitors of human BRCA1 BRCT-phosphoprotein interaction (green fluorophore). P38398. BRCA1 BRCT-phosphopeptide binding, green fluorescence polarization. Potency, µM (titrated, usually from 76.9 µM), inactives show at the highest dose activity change, negative = inhibition, usual class: inhibitors. 0.05% of 75,000 active. AID 875;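 further: potency means the concentration at half of the fitted maximal effect; plate controls were peptide without protein for full effect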
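Fluorescence polarization: His-tagged BRCT (~35 kDa BRCA1 C-terminus, 250 nM) bound to 100 nM fluorescein-labeled phosphorylated 10-aa BACH1 peptide, pH 7.3 phosphate buffer with DTT and Tween 20. Compounds incubated 12 min at room temperature; inhibition read as lowered polarization.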
YjeE inh – inhibitors of E. coli YjeE (TsaE) | P0AF67 | purified YjeE enzyme, qHTS inhibition assay | Potency, µM | 0.05% of 71,000 active
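Fluorescence polarization of a BODIPY Texas Red–ADP probe (2 uM) bound to purified YjeE (10 uM) was read after 15 min room-temperature incubation with compounds. Loss of polarization marks inhibitors; ADP serves as titrated control.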
DNA Pol III inh – blocks replication by bacterial DNA polymerase III holoenzyme; reconstituted DNA polymerase III holoenzyme replication, biochemical; Potency, µM (doses to about 57.1 µM), without a hit: top-dose activity change, negative = inhibition; 0.25% of 71,000 active; AID 603; further: potency means the concentration at half of the fitted maximal effect; on the % scale 0 is the no-effect control and ±100 the full control effect
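Reconstituted *E. coli* holoenzyme (0.35 nM Pol III, 1 nM beta, 154 nM SSB, 2 nM primase) was preincubated with compound for 15 min at RT. Synthesis on 1.4 nM ssM13Gori ran 35 min, then was stopped with PicoGreen/EDTA and read as dsDNA fluorescence.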
Tau filament bind – binders of human tau filaments | P10636 | recombinant tau filaments, thioflavin S fluorescence, 15 h; filaments grown with octadecylsulfate alongside compound | Potency, µM (doses to about 57.1 µM), without a hit: top-dose activity change, negative = inhibition | 2% of 71,000 active | AID 596;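 further: potency means the concentration at half of the fitted maximal effect; on the % scale 0 is the no-effect control and ±100 the full control effect; actives lower thioflavin S fluorescence by blocking filaments or displacing dye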
Target sequence (P10636 whole entry, looked up): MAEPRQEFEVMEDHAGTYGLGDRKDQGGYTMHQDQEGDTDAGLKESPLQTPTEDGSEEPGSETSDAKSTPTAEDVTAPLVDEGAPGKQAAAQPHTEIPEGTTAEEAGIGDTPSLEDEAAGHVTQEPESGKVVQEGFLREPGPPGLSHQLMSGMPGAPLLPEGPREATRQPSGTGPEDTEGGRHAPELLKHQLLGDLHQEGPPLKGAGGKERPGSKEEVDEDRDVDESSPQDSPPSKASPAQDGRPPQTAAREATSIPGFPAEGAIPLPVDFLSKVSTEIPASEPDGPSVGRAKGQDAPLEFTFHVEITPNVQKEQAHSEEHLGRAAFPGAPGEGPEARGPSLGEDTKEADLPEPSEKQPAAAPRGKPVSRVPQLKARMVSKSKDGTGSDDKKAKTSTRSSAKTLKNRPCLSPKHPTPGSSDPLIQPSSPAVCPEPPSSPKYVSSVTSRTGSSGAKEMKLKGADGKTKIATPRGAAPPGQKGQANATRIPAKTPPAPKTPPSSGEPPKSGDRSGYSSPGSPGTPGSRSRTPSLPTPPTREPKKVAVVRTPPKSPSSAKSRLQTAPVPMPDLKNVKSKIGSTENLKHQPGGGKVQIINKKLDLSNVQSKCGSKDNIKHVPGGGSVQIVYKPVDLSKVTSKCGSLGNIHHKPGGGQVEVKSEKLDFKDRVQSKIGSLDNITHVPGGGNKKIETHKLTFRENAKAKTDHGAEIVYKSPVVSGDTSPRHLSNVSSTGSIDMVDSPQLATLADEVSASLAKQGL
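Recombinant tau protein (human, 1 uM final) plus 30 uM ODS in HEPES pH 7.4 with NaCl, DTT and thioflavine S. Compound present from the start; fluorescence at 510 nm after 15 h, 37 C.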
15-hLO inh – blocks human 15-lipoxygenase activity | P16050 | purified 15hLO-1, xylenol orange hydroperoxide absorbance | Potency, µM (doses to about 57.1 µM), for the others: at the top dose activity change, negative = inhibition, usual class: inhibitors | 1.4% of 74,000 active | AID 887; further: potency means the concentration at half of the fitted maximal effect; on the % scale 0 is the no-effect control and ±100 the full control effect; nearly all actives have a fitted effect of over 55% in size
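Purified human 15hLO-1 (40 nM final) in 25 mM Hepes pH 7.5, 0.01% Triton X-100 was preincubated with compound 15 min at room temperature, then reacted 6 min with 50 uM arachidonic acid; hydroperoxide detected by Fe-XO, 573/405 nm absorbance ratio.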
BRCT inh red – inhibitors of human BRCA1 BRCT-phosphoprotein interaction (red fluorophore); P38398; BRCT-phosphopeptide binding, red fluorescence polarization; Potency, µM (highest dose often 76.9 µM), for the others: top-dose activity change, negative = inhibition, actives largely listed as inhibitors; 0.03% of 75,000 active; AID 892; further: on the % scale 0 is the no-effect control and ±100 the full control effect
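Fluorescence polarization: 100 nM His-tagged BRCA1 BRCT with 100 nM TAMRA-labelled phospho-BACH1 decapeptide, phosphate buffer pH 7.3 with 150 mM NaCl, DTT, 0.01% Tween 20; 12 min RT. Binding inhibition seen as FP decrease.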
* marks the source's active call; other numbers are inactive results; [ ] = another dose, or the depositor's remark. The call rests on the fitted dose curve; in most records, active means well fitted curve in the direction sought with a large enough effect; inconclusive means small, poorly fitted or top-dose-only effect, or another doubt; inactive means no such curve, though single readings can be large; an effect the other way counts as inactive or inconclusive.

What do the screens show for `O=[N+]([O-])c1ccc2c3c(cccc13)CC2`?
BRCT PPI green: -3%; YjeE inh: inactive; DNA Pol III inh: -7%; Tau filament bind: 25µM*; 15-hLO inh: inconclusive; BRCT inh red: -2%

Results for Cc1ccccc1C1=NCC(=O)N(CC(=O)NCc2ccco2)c2sc3c(c21)CCCC3 ?
BRCT PPI green: 4%; YjeE inh: inactive; DNA Pol III inh: -3%; Tau filament bind: 17%; 15-hLO inh: 25µM*; BRCT inh red: -4%

What do the screens show for `O=C(O)[C@@H]1[C@H](C(=O)O)[C@]2(Cl)C(Cl)=C(Cl)[C@@]1(Cl)C2(Cl)Cl`?
BRCT PPI green: -5%[15.4 µM]; YjeE inh: inactive; DNA Pol III inh: 2µM*; Tau filament bind: -8%[11.4 µM]; 15-hLO inh: 2.5µM*; BRCT inh red: -3%[15.4 µM]

How did O=C1CN=C(c2cccs2)c2c(sc3c2CCCC3)N1 do in these assays?
BRCT PPI green: 0%; YjeE inh: inactive; DNA Pol III inh: -5%; Tau filament bind: -8%; 15-hLO inh: 16µM*; BRCT inh red: -1%

Results for O=S1OCC2C(CO1)C1(Cl)C(Cl)=C(Cl)C2(Cl)C1(Cl)Cl (stereo not given) ?
BRCT PPI green: -2%; YjeE inh: inactive; DNA Pol III inh: 4%; Tau filament bind: 6%; 15-hLO inh: -6%; BRCT inh red: 2%

Results for Oc1ccc2c3c1O[C@@H]1c4[nH]c5c(c4C[C@@]4(O)[C@@H](C2)N(CC2CC2)CC[C@]314)C[C@]1(O)[C@@H]2Cc3ccc(O)c4c3[C@@]1(CCN2CC1CC1)[C@H]5O4 ?
BRCT PPI green: 2%; YjeE inh: inactive; DNA Pol III inh: -9%; Tau filament bind: 2%; 15-hLO inh: -1%; BRCT inh red: 0%

How did Oc1ccc(Cl)cc1Cc1cc(Cl)ccc1O do in these assays?
BRCT PPI green: -3%; YjeE inh: inactive; DNA Pol III inh: -2%; Tau filament bind: 24%; 15-hLO inh: 13µM*; BRCT inh red: -1%

What do the screens show for `CN1CCC[C@@H]1c1cccnc1.O=C(O)c1ccccc1O.O=C([OH2+])c1ccccc1O.O=C([OH2+])c1ccccc1O.[Mn]`?
BRCT PPI green: -1%[15.4 µM]; YjeE inh: inactive; DNA Pol III inh: -6%[11.4 µM]; Tau filament bind: 8%[11.4 µM]; 15-hLO inh: -2%[11.4 µM]; BRCT inh red: -1%[15.4 µM]

How did CC(=O)[O][Hg][c]1ccccc1 do in these assays?
BRCT PPI green: 0%; YjeE inh: inactive; DNA Pol III inh: -3%; Tau filament bind: -4%; 15-hLO inh: 0.013µM*; BRCT inh red: -2%

Results for CC(=O)[O-].CC(=O)[O-].O.O.[Cd+2] ?
BRCT PPI green: 0%; YjeE inh: inconclusive; DNA Pol III inh: 0.25µM*; Tau filament bind: 7%; BRCT inh red: 0%

Results for Cc1cc2c(s1)NC(=O)CN=C2c1cccs1 ?
BRCT PPI green: 1%; YjeE inh: inactive; DNA Pol III inh: -6%; Tau filament bind: -1%; 15-hLO inh: 6%; BRCT inh red: 0%

What do the screens show for `O=C(O)[C@@H]1C[C@H]2C[C@@H](CP(=O)(O)O)CC[C@H]2CN1`?
BRCT PPI green: -2%; YjeE inh: inactive; DNA Pol III inh: -2%; Tau filament bind: 32µM*; 15-hLO inh: 1%[25.6 µM]; BRCT inh red: -1%

How did CC1=C(O)C(=O)C=C2C1=CC=C1[C@]2(C)CC[C@@]2(C)C3C[C@](C)(C(=O)O)CC[C@@]3(C)CC[C@@]12C (stereo not given in full) do in these assays?
BRCT PPI green: -2%[3.08 µM]; 15-hLO inh: 4µM*; BRCT inh red: 0%

What do the screens show for `CC(C)[C@]1(NC(=O)[C@H]2C=C3c4cccc5[nH]cc(c45)C[C@H]3N(C)C2)O[C@@]2(O)[C@H]3CCCN3C(=O)[C@H](Cc3ccccc3)N2C1=O`?
YjeE inh: inactive; DNA Pol III inh: -4%; Tau filament bind: 417%
